Marburg entry: inhibitors of Marburg virus binding or entry into cells; Marburg virus pseudotype entry/binding inhibition, cell-based; Potency, µM (top dose mostly 49.2 µM), hits mostly inhibitors; 18,000 tested, 6.5% active; AID 720532
LASV entry inh: Lassa virus entry inhibition; AID 720533; Potency, µM (series often up to 49.2 µM), hits mostly inhibitors; Lassa virus pseudotyped entry inhibition, cell-based qHTS; 18,000 tested, 4.1% active
Each line names hits and unclear results; the compound was inactive in the other large screens; ! = a repeat was not active. An excerpt weighted towards active compounds, which were near 8.6% of everything screened. Calls follow the shape of the full dose curve; tested in HEK293 cells.

c1ccc2nc(N3CCNCC3)ccc2c1	Marburg entry 32µM!
CCN[C@H](C)Cc1cccc(C(F)(F)F)c1	none
CC(=O)C1=C(C)N(Cc2ccccc2)C(=O)NC1c1ccc(Br)cc1 (centres undefined)	LASV entry inh inconclusive
CCCCCCN1C[C@H](n2cc(C3CC3)nn2)[C@@H](O)C[C@H]1c1ccc(C)cc1	none
COc1ccc(C(=O)NCCN2Cc3cc(C)ccc3OC(C)C2)c(OC)n1 (centres undefined)	Marburg entry 2µM
CN(C)c1cccc(CN2CCN(c3ccccc3)CC2)c1	none
CC(C)(C)OC(=O)N[C@@H](Cc1c[nH]c2ccccc12)C(=O)O	none
CCOC(=O)C1=C[C@@]2(CC)CCCN3CCc4c(n1c1ccccc41)C32 (some centres undefined)	Marburg entry 10µM
COC(=O)c1ccc(CN2C(=O)[C@]3(O[C@H](C)CC4=CCCC43)c3c(Br)cccc32)cc1 (some centres undefined)	none
CC1CC(C)C(=O)[C@H](C(O)CC2CC(=O)NC(=O)C2)C1 (some centres undefined)	Marburg entry 2.51µM, LASV entry inh 5.62µM
CC(NC(C)(C)C)C(=O)c1cccc(Cl)c1 (centres undefined)	Marburg entry 3.5µM!
CCCCCCCCCCCCC(=O)N1CCCC[C@H]1CNC(=O)[C@@H](N)CCCCN	Marburg entry 28µM
Clc1ccc(C(OCCN2CCCCC2)c2ccccc2)cc1 (centres undefined)	Marburg entry 13µM, LASV entry inh inconclusive
CC(C)[C@@]1(NC(=O)[C@@H]2C[C@H]3c4cccc5[nH]cc(c45)C[C@@H]3N(C)C2)O[C@]2(O)[C@H]3CCCN3C(=O)[C@H](Cc3ccccc3)N2C1=O	Marburg entry inconclusive
C=C(CCN1C=C(C(C)=O)C(c2ccccc2)NC1=O)c1ccccc1 (centres undefined)	Marburg entry inconclusive
CCN(CC)CCOCCOC(=O)C1(c2ccccc2)CCCC1	Marburg entry 7.1µM!
CCCCCCCCCCCCCCCC(=O)OCCC1CCN(CCCN2c3ccccc3Sc3ccc(S(=O)(=O)N(C)C)cc32)CC1	none
c1ccc(C2(c3ccccc3)CC2C2=NCCN2)cc1 (centres undefined)	none
O=C(O)Cc1ccccc1Oc1ccc(Cl)cc1Cl	none
COC1=CC2C(=O)C(C1=O)[C@H](c1ccccc1)[C@H]2C (some centres undefined)	none
C(=C\c1ccccc1)/CN1CCN(C(c2ccccc2)c2ccccc2)CC1	none
C=C1[C@@H]2CCN3C(=O)N[C@@H](c4ccccc4)[C@@]1(C(=O)OCC)C23 (some centres undefined)	Marburg entry inconclusive
COc1cc(O)c2c(c1)oc(=O)c1c3cc(O)c(O)cc3oc21	Marburg entry 11µM, LASV entry inh inconclusive
CCN1C(=O)N(S(=O)(=O)C(F)(F)F)C(c2ccccc2)C(C(=O)OC)=C1C (centres undefined)	none
C=C[C@H]1CCC=C2C(=O)CCC[C@H]21	none
CCOC(=O)C1(C(=O)OCC)Cc2ccc(C(C)=O)cc2C1	none (no result: LASV entry inh)
CC(C)=CCCC(C)=CCON=C1C[C@@H](O)[C@@H](O)[C@@H]2[C@H]3C(=O)N(Cc4ccccc4)C(=O)[C@@H]3CC[C@@H]12	none
O=C(Cn1cc(COc2ccc([N+](=O)[O-])cc2)nn1)c1ccc(O)cc1	none
COC(=O)C1=C(C(=O)OC)[C@@H]2N(C)c3ccccc3[C@@]23C[C@@H](C(=O)OC)N(C(=O)NC2CCCC2)C3=N1	Marburg entry inconclusive
N[C@H](C(=O)O)[C@@H](O)c1ccc(O)c(O)c1	Marburg entry 1.3µM, LASV entry inh inconclusive
COc1cccc([C@H]2NC(=O)CC=C[C@H](C)[C@@H](c3cccc(OC)c3)NC(=O)CC=C[C@H]2C)c1	Marburg entry inconclusive
CC[C@@H](C(=O)[C@@H](C)[C@@H](O)[C@H](C)CCc1ccc(C)c(O)c1C(=O)O)[C@H]1O[C@](CC)([C@H]2CC[C@](O)(CC)[C@H](C)O2)C[C@@H]1C	LASV entry inh 11µM
COC(=O)C1(C(=O)OC)CC(CO)C(=O)[C@@H]1c1ccccc1 (some centres undefined)	none
CC(=O)N1CCC[C@H]1C(=O)NCC1Cc2cc(Cl)cc(-c3ccc4[nH]ccc4c3)c2O1 (some centres undefined)	none
COc1ccc(CC(N)C(=O)N[C@H]2[C@@H](O)[C@H](n3cnc4c(N(C)C)ncnc43)O[C@@H]2CO)cc1 (some centres undefined)	Marburg entry 6.3µM, LASV entry inh 1.3µM
CC(=O)OC[C@H]1O[C@H](CCON=C(C)CCC(=O)OC[C@H]2O[C@H](C#Cc3ccccc3)C=C[C@H]2Oc2ccc(C)cc2)C=C[C@H]1OC(C)=O	none
O=C1[C@@H]2[C@H]3[C@H](O)[C@H](O)CC(=NOC[C@@H](O)COCc4ccco4)[C@@H]3CC[C@H]2C(=O)N1C1CCCCC1	none
Cc1cc(-c2ccccn2)cc(C)c1C=Cc1cncc(-c2nn[nH]n2)c1	none
CCCC[C@]12Cc3cc(OC)c(OC)cc3[C@H](O1)C1=C(O2)C(=O)c2ccccc2C1=O	none
COCCOC(=O)C1=C(C)NC(C)=C(C(=O)OC/C=C/c2ccccc2)C1c1cccc([N+](=O)[O-])c1 (centres undefined)	Marburg entry 6.3µM, LASV entry inh 13µM
COc1ccc(-c2coc3ncnc(N)c23)cc1	none
CCN1C(=O)NC(c2ccc(Br)cc2)C(C(=O)OC)=C1C (centres undefined)	Marburg entry inconclusive
O=C1N(Cc2ccccc2C(F)(F)F)c2ccccc2[C@@]12O[C@H](COc1ccccc1)CC1=C2CCC1	none

Screening data from PubChem BioAssay.
